For 15 sequences, binding signal results are on record in publication PMC8384837, “Expanding the binding specificity for RNA recognition by a PUF domain”.

Positions count from the first letter of the chain named.

Common to all, as to assay: yeast three-hybrid, YBZ-1, SC-Leu-His + 0.5 mM 3-AT, 4 days
Common to all, as to settings: tags: N-Gal4 AD-HA kept; label: inside an RPR1-promoter hybrid RNA with tandem MS2 sites; ssRNA

The target in one experiment is T1, PUM1 PUF domain R6-WYG (Homo sapiens, UniProt Q14671 828-1176, N1043W;Q1047G).
T1 sequence: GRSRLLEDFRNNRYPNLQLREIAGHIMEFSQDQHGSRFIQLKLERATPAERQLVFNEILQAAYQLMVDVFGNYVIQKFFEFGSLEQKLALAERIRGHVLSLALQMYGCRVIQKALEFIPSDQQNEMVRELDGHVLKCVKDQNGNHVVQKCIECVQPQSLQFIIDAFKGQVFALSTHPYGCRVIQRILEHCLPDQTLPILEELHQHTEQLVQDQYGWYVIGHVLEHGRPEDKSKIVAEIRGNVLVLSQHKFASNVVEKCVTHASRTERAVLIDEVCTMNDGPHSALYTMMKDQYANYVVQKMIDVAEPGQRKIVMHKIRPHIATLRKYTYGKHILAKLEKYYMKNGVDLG
The method in brief:
(§1)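 Matching RNA elements and Pumilio-1 PUF domain libraries, randomized at the three base-contacting residues of every repeat, were co-expressed from a centromeric plasmid in strain YBZ-1 (LexA–MS2 coat fusion, HIS3 reporter). The repeat regions were PCR-amplified and Illumina-sequenced from cells grown four days on SC-Leu (input) or SC-Leu-His + 0.5 mM 3-AT (selection). The interaction score is the log change in variant frequency from input to selection. It is computed in log2, with a pseudocount of 1 for absent variants.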

Another experiment deals with PUM1 PUF domain R2-GWD (Homo sapiens, UniProt Q14671 828-1176, N899G;Y900W;Q903D). The method in brief: as §1
A further experiment concerns the target PUM1 PUF domain R3-LYG (Homo sapiens, UniProt Q14671 828-1176, C935L;R936Y;Q939G). The method in brief: as §1
The target in another experiment is PUM1 PUF domain R8-KHS (Homo sapiens, UniProt Q14671 828-1176, N1122K;Y1123H;Q1126S). The method, boiled down: as §1
Another experiment has as its target T2, PUM1 PUF domain R6-HFW (Homo sapiens, UniProt Q14671 828-1176, N1043H;Y1044F;Q1047W).
T2 sequence: T1 sequence with W216H, Y217F, G220W
The method, boiled down: as §1

A further experiment has as its target PUM1 PUF domain R8-LRR (Homo sapiens, UniProt Q14671 828-1176, N1122L;Y1123R;Q1126R). The method, boiled down: as §1
The target of a further experiment is T3, PUM1 PUF domain R6-RHG (Homo sapiens, UniProt Q14671 828-1176, N1043R;Y1044H;Q1047G).
T3 sequence: T1 sequence with W216R, Y217H
The method, boiled down: as §1

The next experiment concerns the target PUM1 PUF domain R1-TSR (Homo sapiens, UniProt Q14671 828-1176, S863T;R864S;Q867R). The method in brief:
as §1

The target of another experiment is PUM1 PUF domain R1-RTE (Homo sapiens, UniProt Q14671 828-1176, S863R;R864T;Q867E). The method in brief:
as §1

A further experiment has as its target PUM1 PUF domain R3-RSC (Homo sapiens, UniProt Q14671 828-1176, C935R;R936S;Q939C). The method, boiled down:
as §1

Another experiment deals with PUM1 PUF domain R5-RSI (Homo sapiens, UniProt Q14671 828-1176, C1007R;R1008S;Q1011I). The method in brief: as §1
The next experiment concerns the target T4, PUM1 PUF domain R6-SWH (Homo sapiens, UniProt Q14671 828-1176, N1043S;Y1044W;Q1047H).
T4 sequence: T1 sequence with W216S, Y217W, G220H
The method, boiled down: as §1

The next experiment concerns the target PUM1 PUF domain R8-RPR (Homo sapiens, UniProt Q14671 828-1176, N1122R;Y1123P;Q1126R). The method, boiled down: as §1
The next experiment has as its target PUM1 PUF domain R8-GYK (Homo sapiens, UniProt Q14671 828-1176, N1122G;Q1126K). The method, boiled down: as §1
In a further experiment the target is PUM1 PUF domain R4-MPG (Homo sapiens, UniProt Q14671 828-1176, N971M;H972P;Q975G). The method in brief:
as §1

A further experiment deals with PUM1 PUF domain R4-VWK (Homo sapiens, UniProt Q14671 828-1176, N971V;H972W;Q975K). The method, boiled down: as §1
The target in another experiment is PUM1 PUF domain R1-QLD (Homo sapiens, UniProt Q14671 828-1176, S863Q;R864L;Q867D). The method, boiled down:
as §1

A further experiment concerns the target PUM1 PUF domain R5-WWA (Homo sapiens, UniProt Q14671 828-1176, C1007W;R1008W;Q1011A). The method in brief:
as §1

A further experiment deals with PUM1 PUF domain R3-MSN (Homo sapiens, UniProt Q14671 828-1176, C935M;R936S;Q939N). The method, boiled down:
as §1

The next experiment has as its target PUM1 PUF domain R2-LWM (Homo sapiens, UniProt Q14671 828-1176, N899L;Y900W;Q903M). The method, boiled down:
as §1

In the case of “GGCUAGAACUAGUGGAUCCCCCGGCGCCCGGCGGCUCGAGCCCGGGUAAGUGUAAAUAGUCUGCAUGCCGCCGGGCGCCAUGCCUGCAGGUCGACUCUAGAAAACAUG”, the binding signal with PUM1 PUF domain R6-WYG was 3.19 log2 enrichment (interaction score); in the experiment with PUM1 PUF domain R2-GWD, 1.77 log2 enrichment (interaction score); with PUM1 PUF domain R3-LYG, 2.65 log2 enrichment (interaction score); in the experiment with PUM1 PUF domain R8-KHS, 4.58 log2 enrichment (interaction score); in the experiment with PUM1 PUF domain R6-HFW it was 3.2 log2 enrichment (interaction score); in the experiment with PUM1 PUF domain R8-LRR, 2.35 log2 enrichment (interaction score). The binding signal in the experiment with PUM1 PUF domain R6-RHG was 2.33 log2 enrichment (interaction score).

For the sequence “GGCUAGAACUAGUGGAUCCCCCGGCGCCCGGCGGCUCGAGCCCGGGUAAGUGUAAAUCGUCUGCAUGCCGCCGGGCGCCAUGCCUGCAGGUCGACUCUAGAAAACAUG”, in the experiment with PUM1 PUF domain R1-TSR, the binding signal is 2.68 log2 enrichment (interaction score).

As for “GGCUAGAACUAGUGGAUCCCCCGGCGCCCGGCGGCUCGAGCCCGGGUAAGUGUAAAUGGUCUGCAUGCCGCCGGGCGCCAUGCCUGCAGGUCGACUCUAGAAAACAUG”, the binding signal in the experiment with PUM1 PUF domain R1-RTE is 0.93 log2 enrichment (interaction score).

With “GGCUAGAACUAGUGGAUCCCCCGGCGCCCGGCGGCUCGAGCCCGGGUAAGUGUAAUUAGUCUGCAUGCCGCCGGGCGCCAUGCCUGCAGGUCGACUCUAGAAAACAUG”, the binding signal with PUM1 PUF domain R3-LYG was 4.62 log2 enrichment (interaction score); with PUM1 PUF domain R3-RSC it was 3.04 log2 enrichment (interaction score).

For “GGCUAGAACUAGUGGAUCCCCCGGCGCCCGGCGGCUCGAGCCCGGGUAAGUGUCAAUAGUCUGCAUGCCGCCGGGCGCCAUGCCUGCAGGUCGACUCUAGAAAACAUG”, the binding signal with PUM1 PUF domain R5-RSI is 2.24 log2 enrichment (interaction score).

Consider “GGCUAGAACUAGUGGAUCCCCCGGCGCCCGGCGGCUCGAGCCCGGGUAAGUGAAAAUAGUCUGCAUGCCGCCGGGCGCCAUGCCUGCAGGUCGACUCUAGAAAACAUG”, for which the binding signal with PUM1 PUF domain R6-SWH is 2.64 log2 enrichment (interaction score).

Take “GGCUAGAACUAGUGGAUCCCCCGGCGCCCGGCGGCUCGAGCCCGGGUAAGCGUAAAUAGUCUGCAUGCCGCCGGGCGCCAUGCCUGCAGGUCGACUCUAGAAAACAUG”: the binding signal was 3.25 log2 enrichment (interaction score) with PUM1 PUF domain R8-LRR, 2.38 log2 enrichment (interaction score) with PUM1 PUF domain R8-RPR and 4.76 log2 enrichment (interaction score) with PUM1 PUF domain R8-GYK.

Turning to “GGCUAGAACUAGUGGAUCCCCCGGCGCCCGGCGGCUCGAGCCCGGGUAAGUGUUAAUAGUCUGCAUGCCGCCGGGCGCCAUGCCUGCAGGUCGACUCUAGAAAACAUG”, the binding signal with PUM1 PUF domain R5-RSI is 3 log2 enrichment (interaction score).

Consider “GGCUAGAACUAGUGGAUCCCCCGGCGCCCGGCGGCUCGAGCCCGGGUAAGUGUAUAUAGUCUGCAUGCCGCCGGGCGCCAUGCCUGCAGGUCGACUCUAGAAAACAUG”, for which, in the experiment with PUM1 PUF domain R4-MPG, the binding signal was 2.39 log2 enrichment (interaction score).

In the case of “GGCUAGAACUAGUGGAUCCCCCGGCGCCCGGCGGCUCGAGCCCGGGUAAGUGUAAAGAGUCUGCAUGCCGCCGGGCGCCAUGCCUGCAGGUCGACUCUAGAAAACAUG”, in the experiment with PUM1 PUF domain R2-GWD, the binding signal was 10.1 log2 enrichment (interaction score).

Consider “GGCUAGAACUAGUGGAUCCCCCGGCGCCCGGCGGCUCGAGCCCGGGUAAGUGUACAUAGUCUGCAUGCCGCCGGGCGCCAUGCCUGCAGGUCGACUCUAGAAAACAUG”, for which the binding signal is 2.9 log2 enrichment (interaction score) with PUM1 PUF domain R4-MPG and 5.63 log2 enrichment (interaction score) in the experiment with PUM1 PUF domain R4-VWK.

Consider “GGCUAGAACUAGUGGAUCCCCCGGCGCCCGGCGGCUCGAGCCCGGGUAAGUGUAAAUUGUCUGCAUGCCGCCGGGCGCCAUGCCUGCAGGUCGACUCUAGAAAACAUG”, for which the binding signal in the experiment with PUM1 PUF domain R1-TSR was 0.81 log2 enrichment (interaction score); in the experiment with PUM1 PUF domain R1-QLD it was 4.86 log2 enrichment (interaction score); in the experiment with PUM1 PUF domain R1-RTE it was 2.65 log2 enrichment (interaction score).

Turning to “GGCUAGAACUAGUGGAUCCCCCGGCGCCCGGCGGCUCGAGCCCGGGUAAGUGUGAAUAGUCUGCAUGCCGCCGGGCGCCAUGCCUGCAGGUCGACUCUAGAAAACAUG”, the binding signal in the experiment with PUM1 PUF domain R5-WWA was 2.58 log2 enrichment (interaction score).

Turning to “GGCUAGAACUAGUGGAUCCCCCGGCGCCCGGCGGCUCGAGCCCGGGUAAGUGUAAGUAGUCUGCAUGCCGCCGGGCGCCAUGCCUGCAGGUCGACUCUAGAAAACAUG”, the binding signal in the experiment with PUM1 PUF domain R3-LYG is 6.19 log2 enrichment (interaction score); with PUM1 PUF domain R3-MSN, 2.68 log2 enrichment (interaction score).

In the case of “GGCUAGAACUAGUGGAUCCCCCGGCGCCCGGCGGCUCGAGCCCGGGUAAGUGUAAAAAGUCUGCAUGCCGCCGGGCGCCAUGCCUGCAGGUCGACUCUAGAAAACAUG”, the binding signal in the experiment with PUM1 PUF domain R2-GWD was 3.74 log2 enrichment (interaction score); with PUM1 PUF domain R2-LWM, 7 log2 enrichment (interaction score).
